# Measured values reported in the supplement of paper PMC12532568.
# Structures can show the parent of a compound that is named as a salt.
# System: Danio rerio larvae Tg(actc1b:ZsGreen-LC3), 3 dpf
# Assay: LC3 puncta relative area vs vehicle, with NH4Cl (autophagic flux) (log2 fold change); higher = more autophagy
# Settings: 10 µM; treatment time 16 h; NH4Cl: + 100 mM, 4 h
# Method: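 Transgenic Tg(actc1b:ZsGreen-map1lc3) zebrafish larvae (2 dpf) were treated for 16 h with Tocris library compounds at 10 µM (n = 12 larvae per compound). Skeletal-muscle LC3 puncta area relative to body area was measured by high-content confocal imaging before and after 4 h of 100 mM NH4Cl (autophagic flux), normalised to vehicle (DMSO), and reported as log2 fold change.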
row,Compound,LC3 puncta (log2)
1,COc1ccc(CCN(C)CCc2ccc(OC)c(OC)c2)cc1OC [YS-035 hydrochloride],0.374
2,NC(=O)c1cccc(N)c1 [3-Aminobenzamide],0.645
3,O=C(O)CC/C=C\C[C@H]1CO[C@@H](c2ccccc2Cl)O[C@H]1c1ccccc1O,-0.012
4,NS(=O)(=O)c1cccc2c1c([N+](=O)[O-])cc1nc(O)c(O)nc12,0.16
5,N[C@@H](CSS(=O)(=O)O)C(=O)O [S-Sulfo-L-cysteine sodium salt],0.324
6,CC(C)NC[C@@H](O)COc1cccc2ccccc12 [(R)-(+)-Propranolol hydrochloride],-0.318
7,N[C@H](C(=O)O)c1cc(O)cc(O)c1,0.736
8,NC(=O)OCC(COC(N)=O)c1ccccc1 [Felbamate],-0.777
9,O=C(O)c1cc(=O)c2ccccc2[nH]1 [Kynurenic acid],-0.156
10,OCCN(CCO)c1nc(N2CCCCC2)c2nc(N(CCO)CCO)nc(N3CCCCC3)c2n1 [Dipyridamole],-0.141
11,NC(C(=O)O)c1cc(O)cc(O)c1 (racemic),0.022
12,CC(C)(Oc1ccc(Cl)cc1)C(=O)O [Clofibric acid],0.77
13,CC(C)[C@H]1CC[C@H](C(=O)N[C@H](Cc2ccccc2)C(=O)O)CC1 [Nateglinide],0.54
14,CCN(CC)CCOc1ccc(Cc2ccccc2)cc1 [DPPE fumarate],0.857
15,CC(C)NC[C@H](O)COc1ccc(CC(N)=O)cc1 [(S)-(-)-Atenolol],0.611
16,NC(N)=NC(N)=Nc1cccc(Cl)c1 [m-Chlorophenylbiguanide hydrochloride],0.782
17,CC1=NN(c2ccccc2)C(=O)C1 [Edaravone],0.405
18,COc1ccc2[nH]c(I)c(CCNC(C)=O)c2c1 [2-Iodomelatonin],0.706
19,COc1cc(C(=O)OCCCN2CCCN(CCCOC(=O)c3cc(OC)c(OC)c(OC)c3)CC2)cc(OC)c1OC [Dilazep],0.426
20,CC(C(O)c1ccc(O)cc1)N1CCC(Cc2ccccc2)CC1 (stereo not given) [Ifenprodil hemitartrate],0.445

row,Compound,LC3 puncta (log2)
1,Fc1ccc(C(c2ccc(F)cc2)N2CCN(C/C=C/c3ccccc3)CC2)cc1 [Flunarizine dihydrochloride],0.536
2,O=S(=O)(c1cccc2cnccc12)N1CCCNCC1 [Fasudil hydrochloride],0.726
3,CC(=O)N[C@@H](CC(=O)N[C@@H](CCC(=O)O)C(=O)O)C(=O)O [Spaglumic acid],0.103
4,CN(C)CCCCSC(=N)N,0.383
5,C1COC(NC(C2CC2)C2CC2)=N1 [Rilmenidine hemifumarate],0.305
6,CN(C)CCCSC(=N)N [Dimaprit dihydrochloride],0.561
7,O=c1nc2ccccc2c2n1CC(CN1CCN(c3ccccc3)CC1)N2 (stereo not given),0.259
8,CC(Cc1ccc(O)c(O)c1)(NN)C(=O)O [(S)-(-)-Carbidopa],0.219
9,c1ccc2nc(C3=NCCN3)cnc2c1 [BU 239 hydrochloride],0.0532
10,CCOC(=O)C1=C[C@]2(CC)CCCN3CCc4c(n1c1ccccc41)[C@@H]32 [Vinpocetine],1
11,CN1CCC(=C2c3ccccc3CC(=O)c3sccc32)CC1 [Ketotifen fumarate],0.874
12,CCC(C)N(C)C(=O)c1cc2ccccc2c(-c2ccccc2Cl)n1 (stereo not given),0.363
13,"Cc1ccc(OCC(O)C(C)NC(C)C)c2c1CCC2 (stereo not given) [ICI 118,551 hydrochloride]",0.592
14,N[C@H](C(=O)O)c1ccc(O)c(C(=O)O)c1 [(S)-3-Carboxy-4-hydroxyphenylglycine],0.54
15,NC(N)=Nc1ccc(Cl)cc1 [4-Chlorophenylguanidine hydrochloride],0.148
16,S=C(S)N1CCCC1 [Pyrrolidinedithiocarbamate ammonium],0.71
17,COc1cc2c(CCNC(C)=O)c[nH]c2cc1Cl [6-Chloromelatonin],0.198
18,CN(C)CCCn1cc(C2=C(c3c[nH]c4ccccc34)C(=O)NC2=O)c2ccccc21,0.575
19,CCCCCCN(CCCCCC)C(=O)Cc1c(-c2ccc(Cl)cc2)[nH]c2ccc(Cl)cc12,0.58
20,CCC1(c2ccccc2)C(=O)NCNC1=O [Primidone],0.792
